Among the data in PubChem BioAssay (EPA / NIEHS) are outcome and AC50 values, retold here.

Several values for one entry are separate records, joined by “and”; a condition that tells them apart may be missing. Equal entries are not always repeated. Records with an inconclusive call do not appear. Activity calls are given as the source filed them. The calls were made as follows: active = hit-call score of the fitted dose curve at least 0.9, where 1 is the maximum; inconclusive = response in the unintended direction; inactive = score below 0.9.

For this test, the target named is Glucocorticoid receptor (Homo sapiens) (UniProt P04150). The test can be described thus: NVS_NR_hGR: NovaScreen (NVS) Nuclear Receptor Binding Assay for human Glucocorticoid Receptor (GR) (AID 2283363). Here is the method: NVS_NR_hGR is a biochemical, single-readout assay that uses extracted gene-proteins in a cell-free assay. Measurements were taken 16 hours after chemical dosing in a 96-well plate.NVS_NR_hGR is one of one assay component(s) measured or calculated from the NVS_NR_hGR assay. It is designed to make measurements of radioligand binding, a form of binding reporter, as detected with scintillation counting signals by Filter-based radiodetection technology.Data from the assay component NVS_NR_hGR was analyzed into 1 assay endpoint. This assay endpoint, NVS_NR_hGR, was analyzed in the positive analysis fitting direction relative to DMSO as the negative control and baseline of activity. Using a type of binding reporter, loss-of-signal activity can be used to understand changes in the binding as they relate to the gene NR3C1. Furthermore, this assay endpoint can be referred to as a primary readout, because the performed assay has only produced 1 assay endpoint. To generalize the intended target to other relatable targets, this assay endpoint is annotated to the nuclear receptor intended target family, where the subfamily is steroidal.
Sequence of Glucocorticoid receptor (Homo sapiens) (P04150 whole entry, looked up): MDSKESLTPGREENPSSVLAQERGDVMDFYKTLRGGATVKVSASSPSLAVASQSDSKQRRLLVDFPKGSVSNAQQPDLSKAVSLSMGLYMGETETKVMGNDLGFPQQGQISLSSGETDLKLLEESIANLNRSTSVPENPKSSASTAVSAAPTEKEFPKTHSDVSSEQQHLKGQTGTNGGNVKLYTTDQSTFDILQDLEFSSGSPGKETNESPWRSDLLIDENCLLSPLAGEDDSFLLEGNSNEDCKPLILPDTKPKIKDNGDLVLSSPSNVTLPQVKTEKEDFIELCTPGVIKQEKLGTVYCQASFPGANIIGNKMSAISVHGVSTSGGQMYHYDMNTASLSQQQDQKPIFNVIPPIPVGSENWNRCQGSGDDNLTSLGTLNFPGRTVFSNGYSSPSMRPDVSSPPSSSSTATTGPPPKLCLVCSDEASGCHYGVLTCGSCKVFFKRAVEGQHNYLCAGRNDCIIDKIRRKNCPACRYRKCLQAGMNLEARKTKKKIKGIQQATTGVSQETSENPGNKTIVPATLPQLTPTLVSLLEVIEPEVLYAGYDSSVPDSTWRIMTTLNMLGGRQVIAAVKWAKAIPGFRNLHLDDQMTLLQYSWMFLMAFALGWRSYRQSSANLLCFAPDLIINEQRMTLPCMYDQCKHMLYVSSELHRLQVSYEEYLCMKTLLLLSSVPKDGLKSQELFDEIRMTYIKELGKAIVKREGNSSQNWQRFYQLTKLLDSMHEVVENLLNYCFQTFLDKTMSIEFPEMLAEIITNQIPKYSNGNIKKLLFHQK
Binding assays used specific radioligands (tritiated, iodinated) with non-radioactive competitive displacement ligands in agonist or antagonist protocols (as indicated) and various reference compounds and inhibitors to titrate specific binding to receptors and transporters. Most enzyme assays (CYPs, kinases, phosphatases, proteases, HDACs) used recombinant protein and specific substrates (fluorescence mostly, some colorimetric and radioactive) and inhibitors, followed by a biochemical separation of substrate and product. All assays for the biochemical HTS were initially run in duplicate at a single concentration (10 uM for CYP450 assays and 25 uM for all others). […] Each assay was run with positive and negative controls, and concurrent controls on every plate. The follow-up (secondary) screen tested active chemical-pairs in concentration series, as well as a few additional assays not tested in the primary screen, some selected negative inactives, and several cases re-run in the concentration series for confirmatory purposes.
As for `C[C@@H]1C[C@H]2[C@@H]3CCC4=CC(=O)C=C[C@]4(C)[C@@]3(F)[C@@H](O)C[C@]2(C)[C@@]1(O)C(=O)COP(=O)(O)O`, the outcome was inactive. Broadly, the AC50 is the midpoint of the concentration-response curve, whichever way the signal moves. For `CCCCCCCCCCCCCC[N+](C)(C)C`, the AC50 was 6.85 µM (active) and 29.1 µM (active).

In the case of `CC[C@H](C)[C@@H](C(=O)O)n1sc2ccccc2c1=O`, the compound was classed as inactive. As for `CCCCCCCCCCCCc1ccccc1S(=O)(=O)O`, the AC50 is 2.47 µM (active). The same measure, in the same setting: in the case of `NC(=O)N1C(=O)C(C(=O)c2cc(Cl)cs2)c2cc(F)c(Cl)cc21` (stereo unspecified) it was 19.6 µM (active). As for `CC(=O)NC1(c2cccc(F)c2)CCN(CC[C@@]2(c3ccc(Cl)c(Cl)c3)CN(c3ccccc3)C(=O)CO2)CC1`, the compound was classed as inactive. With `Nc1cccc2c(N)cccc12`, the AC50 was 13.4 µM (active). Regarding `CC(C)CCCCCCOC(=O)CCCCC(=O)OCCCCCCC(C)C`, the compound was called inactive.

With `Oc1cc2ccccc2c2ccccc12`, the AC50 is 1.54 µM (active). On the same count and under the same terms, in the case of `O=C(O)Cc1cc(I)c(Oc2cc(I)c(O)c(I)c2)c(I)c1` it was 5.56 µM (active) and 109 nM (active). For `CC#C[C@]1(O)CC[C@H]2[C@@H]3CCC4=CC(=O)CCC4=C3[C@@H](c3ccc(N(C)C)cc3)C[C@@]21C`, the compound was called inactive. As to `CCCOc1sc(C(=O)N2CCC(c3cc(CN)ccc3F)CC2)c(C)c1Br`, the AC50 was 15 µM (active).

Take `CCN(CC)CCNc1ccc(CNC=O)c2sc3ccc(OC)cc3c(=O)c12`: the compound was classed as inactive. For the compound `CC(O)CO` (stereo unspecified), the compound was called inactive. Turning to `O=C(O)c1ccccc1C(c1ccc(O)cc1)c1ccc(O)cc1`, the AC50 is 10.2 µM (active).

For `O=C1OC2(c3ccccc31)c1cc(Br)c(O)c(Br)c1Oc1c2cc(Br)c(O)c1Br`, the AC50 is 20.9 µM (active).
